TDP1 inh: qHTS Assay for Inhibitors of Tyrosyl-DNA Phosphodiesterase (TDP1); Tyrosyl-DNA phosphodiesterase 1 (Homo sapiens), Q9NUW8; recombinant TDP1, AlphaScreen DNA substrate cleavage; Potency, µM (highest dose often 130 µM), for the others: at the top dose activity change, negative = inhibition, hits mostly inhibitors; 0.28% of 350,000 active; AID 485290, 2010; note: potency is the fitted concentration of half-maximal effect; nearly all actives have a fitted effect of over 40% in size
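Tdp1 1 nM final; 15 min RT w/ cpd; substrate 15 nM, 5 min; beads 10 ug/ml, 10 min; AlphaScreen read. Neg ctrl: no enzyme.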
TDP1 cell noCPT: qHTS for Inhibitors of human tyrosyl-DNA phosphodiesterase 1 (TDP1): qHTS in cells in absence of CPT | DT40 Tdp1-/- hTDP1 cells, no CPT, ATP luminescence, 48 h | Potency, µM (series often up to 46.2 µM), for the others: at the top dose activity change, negative = growth inhibition, usual class: inhibitors | 15% of 420,000 active | AID 686978, 2013; note: potency is the fitted concentration of half-maximal effect; nearly all actives have a fitted effect of over 55% in size
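Cells were dispensed at 400 per well, compounds added by pin tool, plates incubated ≥48 hr at 37 °C, then CellTiter-Glo added for 30 min at room temperature before luminescence reading. Line: DT40 Tdp1-/- complemented with hTDP1; camptothecin omitted.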
CtBP-E1A inh: qHTS Assay for Inhibitors of the CtBP/E1A Interaction; AID 651724, 2012; 0.49% of 340,000 active; activity change, % (no concentration beside the values); AlphaScreen GST-E1A/His-CtBP binding, 1536-well; hits give low values; CtBP / adenovirus E1A interaction (AlphaScreen); in the data active = activity change below about -65%; inconclusive = mostly about -30% to -63%
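Homogeneous bead-based format: GST-tagged E1A captured on glutathione donor beads, His-tagged CtBP on nickel acceptor beads; compounds precede bead addition by 2 h at 37 °C.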
IL-1B inflam inh: qHTS for Inhibitors of Inflammasome Signaling: IL-1-beta AlphaLISA Primary Screen | activity change, % at 57.5 µM | AID 743279, 2014 | 4.7% of 360,000 active | THP-1 LPS/ATP IL-1B secretion, AlphaLISA, 16 h; hits give low values; in the data active = activity change below about -50%; inconclusive = mostly about -30% to -49%
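Secreted IL-1B measured by AlphaLISA bead assay after 16 h compound exposure of THP-1 cells; compounds (final up to 57.5 uM) added 1 h before LPS (250 ng/mL) and ATP (1.25 mM) stimulation; lower signal means less secretion.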
DT40 TDP1 CPT: qHTS for Inhibitors of human tyrosyl-DNA phosphodiesterase 1 (TDP1): qHTS in cells in presence of CPT | chicken DT40 Tdp1-/-;hTDP1 cells + 20 nM CPT, ATP luminescence, 48 h | Potency, µM (titrated, usually from 46.2 µM), without a hit: top-dose activity change, negative = growth inhibition, hits mostly inhibitors | 12% of 420,000 active | AID 686979, 2013; note: potency is the fitted concentration of half-maximal effect; nearly all actives have a fitted effect of over 55% in size
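Chicken DT40 Tdp1-/- cells complemented with human TDP1, 400 cells/well, exposed to compounds plus 20 nM camptothecin for at least 48 h at 37 C; viability read as ATP content by CellTiter-Glo luminescence.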
Six1-Eya2 blk: qHTS Assay for Inhibitors of the Six1/Eya2 Interaction; Homeobox protein SIX1 (Homo sapiens) + Protein phosphatase EYA2 (Homo sapiens), …; AlphaScreen GST-Six1/His-Eya2 binding, biochemical; hits give low values; activity change, % (concentration not given with the values); 0.56% of 360,000 active; AID 651725, 2012; in the data active = activity change below about -65%; inconclusive = mostly about -30% to -63%
Target sequence (O00167 whole entry, looked up): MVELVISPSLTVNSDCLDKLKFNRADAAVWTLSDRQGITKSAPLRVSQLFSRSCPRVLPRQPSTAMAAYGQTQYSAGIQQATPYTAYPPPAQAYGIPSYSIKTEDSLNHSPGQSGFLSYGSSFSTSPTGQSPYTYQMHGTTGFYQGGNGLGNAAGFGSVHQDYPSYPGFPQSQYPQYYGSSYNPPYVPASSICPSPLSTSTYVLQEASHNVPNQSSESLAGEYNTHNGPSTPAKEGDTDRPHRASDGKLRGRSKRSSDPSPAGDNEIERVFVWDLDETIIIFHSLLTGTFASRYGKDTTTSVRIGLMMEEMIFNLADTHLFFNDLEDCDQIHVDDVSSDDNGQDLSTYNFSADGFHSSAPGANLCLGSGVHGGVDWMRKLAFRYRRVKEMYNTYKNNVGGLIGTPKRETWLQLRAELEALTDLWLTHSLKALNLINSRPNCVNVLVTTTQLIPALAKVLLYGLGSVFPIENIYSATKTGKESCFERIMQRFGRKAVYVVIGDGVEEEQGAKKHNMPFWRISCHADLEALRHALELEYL
Target sequence (Q15475 whole entry, looked up): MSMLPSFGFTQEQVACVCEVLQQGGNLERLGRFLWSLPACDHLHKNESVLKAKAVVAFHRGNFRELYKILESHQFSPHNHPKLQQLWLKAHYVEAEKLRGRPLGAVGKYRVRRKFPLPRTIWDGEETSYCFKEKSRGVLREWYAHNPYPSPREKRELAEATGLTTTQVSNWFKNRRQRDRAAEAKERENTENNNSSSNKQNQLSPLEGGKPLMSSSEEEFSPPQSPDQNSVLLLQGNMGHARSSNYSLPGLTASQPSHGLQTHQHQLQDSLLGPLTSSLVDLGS
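Compounds are tested against tagged Six1 and Eya2 proteins bridged by glutathione donor and nickel acceptor beads; after a one-hour incubation at 37 °C without light, AlphaScreen emission is recorded.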
* hit, by the source's call; u = inconclusive; x = no result shown; ! = not confirmed by another sample; [ ] = dose if it differs, or a comment. Only some compounds are listed: those with a hit (about 18% of all), similar ones and a draw of the others. Unless noted, calls come from the whole dose curve; as a rule, active = well fitted curve in the direction sought with a large enough effect; inconclusive = small, poorly fitted or top-dose-only effect, or another doubt; inactive = no such curve, though single readings can be large; an effect the other way counts as inactive or inconclusive. % is set by controls: 0 for no effect and ±100 for the full control effect.

SMILES	TDP1 inh	TDP1 cell noCPT	CtBP-E1A inh	IL-1B inflam inh	DT40 TDP1 CPT	Six1-Eya2 blk
CC(=O)[C@H]1CC[C@H]2[C@@H]3CC[C@@H]4C[C@H](O)CC[C@]4(C)[C@H]3CC[C@]12C	x	-20%	x	x	-9%	x
O=C1NC(=O)N(c2ccc3c(c2)OCO3)C(=O)/C1=C\c1ccc(-c2ccccc2C(=O)O)o1	11µM*	8%	-1	-4	9%	-10
CCOC(=O)[C@]12Cc3cc(OC)ccc3[C@H]1N(Cc1ccccc1)C(=O)c1ccccc12	x	11µM*	-8	-23	u	-6
Fc1ccc(C[n+]2c(-c3ccccc3)cc(-c3ccccc3)cc2-c2ccccc2)cc1	1%	0.58µM*	-13	0	1.2µM*	-3
Cc1c(C=O)c2ccccc2n1Cc1ccccc1F	-4%	-17%	1	2	7%	2
CNc1ccccc1C(=O)O	12%[56.1 µM]	1%	x	x	-9%	x
COC(=O)C1=C(c2ccc3ccccc3c2)C[C@@H]2CC[C@H]1N2C(=O)NCc1ccc(C(F)(F)F)cc1	0%	u	-2	u	u	3
C[N+](C)(C)CC1CCCc2ccccc2C1=O (centres undefined)	x	2.6µM*	8	-11	2.9µM*	-1
CCCCn1c(=O)c(C(=O)Nc2ccccc2C)c(O)c2ccccc21	x	9.2µM*	14	30	8.2µM*	5
COc1ccc(/C=C2/C(=O)NC(=S)N(C3CC3)C2=O)cc1CN1C(=O)c2ccccc2C1=O	-11%	23µM*	-6	18	16µM*	2
Cc1nnc(N2CCC(C(=O)NCc3ccc(N(C)C)cc3)CC2)c2nn(-c3ccccc3)c(C)c12	8%	u	x	x	u	x
COc1ccccc1-c1nn2c(=O)cc(CN3CCN(C(=O)Nc4ccc(C)cc4Cl)CC3)nc2s1	8%	6.5µM*	x	x	15µM*	x
COCC(=O)N1Cc2ccccc2-n2nncc2C1	x	-19%	9	15	-4%	3
CC(Cc1ccccc1)N(C)C (centres undefined)	2%	x	x	x	x	x
CCN(CC)CCSc1nc2ccccc2c(=O)n1-c1ccc(Cl)cc1	-3%[12.3 µM]	21µM*	x	x	7.3µM*	x
COC(=O)C1=C(c2ccc(OC)c(OC)c2)C[C@@H]2CC[C@H]1N2C(=O)NC1CC1	0%	-15%	2	1	u	6
O=[N+]([O-])c1ccccc1	0%	10%	x	x	7%	x
COC(=O)C1=C(c2ccc(OCc3ccccc3)cc2)C[C@@H]2CC[C@H]1N2C	x	23µM*	-18	-14	16µM*	-7
CCCCCCCSc1cc(OC)c(CCNC)cc1OC	9%	15µM*	u	-79*	u	u
COC(=O)C1=C(C(=O)OC)C2c3ccccc3C1c1ccccc12	x	u	6	9	u	-4
O=[N+]([O-])c1ccc(C(=Nc2ccccc2)N2CC2)cc1	x	15µM*	-5	0	8.2µM*	-21
CC(C)=O	5%	u	x	x	u	x
O=c1[nH]c2ccccc2c(=O)n1-c1ccc(Cl)cc1Cl	-4%	18µM*	7	-9	16µM*	1
COC(=O)C1=C(c2ccc(Cl)c(C(F)(F)F)c2)C[C@@H]2CC[C@H]1N2C(=O)NCCCOC(C)C	0%	13µM*	x	-13	26µM*	-1
Clc1cccc2ccccc12	11%	x	x	x	x	x
SMILES	TDP1 inh	TDP1 cell noCPT	CtBP-E1A inh	IL-1B inflam inh	DT40 TDP1 CPT	Six1-Eya2 blk
O=c1[nH]c(=O)n(Cc2ccccc2Cl)c(O)c1/C=C1/C=CC=N1	3%	5.8µM*	4	22	5.8µM*	-3
CCCOC(=O)c1c(N)n(Cc2cccs2)c2nc3ccccc3nc12	x	u	18	-3	18µM*	9
CCC(=NCc1cc(OC)cc(OC)c1)c1c(O)n(C)c(=O)n(C)c1=O	3%	8.9µM*	1	3	10µM*	-2
C/C(O)=C1\C(=O)[C@@H]2[C@H]3c4c[nH]c5cccc(c45)C[C@H]3C(C)(C)N2C1=O	17%	8.3µM*	x	x	10µM*	x
[O-][Br+2]([O-])O	13%	x	x	x	x	x
COC(=O)C12CCc3cc(OC)ccc3C1=CC(=O)C2 (centres undefined)	x	u	-15	-1	11%	-12
c1ccc(C(OCCN2CCNCC2)c2ccccc2)cc1	1%	-25%	6	-13	-25%	5
C[C@H]1CN([C@@H](C)CO)C(=O)c2cc(NC(=O)Nc3cccc4ccccc34)ccc2O[C@@H]1CN(C)Cc1ccc(-c2ccccc2)cc1	4%	16µM*	-2	1	23µM*	-10
O=c1[nH]c2sccc2c2ccccc12	8%	x	x	x	x	x
C[C@@H]1CC[C@H]2[C@@H](C)C(=O)O[C@@H]3O[C@@]4(C)CC[C@@H]1[C@]32OO4	x	4.1µM*	5	10	0.65µM*	3
O=c1c2ccccc2nc(-c2cccs2)n1-c1ccccc1	0%	23µM*	5	9	u	-4
Cc1ccc(Cn2ccccc2=N)cc1	x	-23%	8	0	-8%	1
O=C(CCc1ccccc1)N1Cc2cc(-c3cccc(F)c3)ccc2-n2nncc2C1	x	u	-4	-25	u	-8
C[N+]1(CC2COC(c3ccco3)O2)CCCCC1 (centres undefined)	0%	-3%	25	-6	1%	3

High-throughput results deposited in PubChem BioAssay by National Center for Advancing Translational Sciences (NCATS).
